Measurements taken from the OligoGym collection.
Also: reference of the scale not given here.

These sequences were tested against POP5 (assay: pooled miR-30 sensor sort-seq; sequence = guide strand). Conditions: shRNA.
ATTAAATCTACTCTTAGCCAAG gave a sensor-assay potency score (higher = more potent) of -1.64.
With TGAATTAGGAACTTCTGACATG the sensor-assay potency score (higher = more potent) was -0.611.
Work on TTCATCAGTGCAGTTCTGCAAC yielded a sensor-assay potency score (higher = more potent) of -0.521.
Sequence TTCTGCATCGAAGTAGCACTAT has a sensor-assay potency score (higher = more potent) of -0.187.
TTCTTGTCACAGACTTCTGGAT gave a sensor-assay potency score (higher = more potent) of -0.854.
Sequence TACAGAGTTCACAACCTGCAAC has a sensor-assay potency score (higher = more potent) of -0.95.
Work on TATTAAATCTACTCTTAGCCAA yielded a sensor-assay potency score (higher = more potent) of -0.331.
Sequence AAGATCAACAGCTGTCTCCTGT has a sensor-assay potency score (higher = more potent) of 0.552.
TACTGAATTAGGAACTTCTGAC showed a sensor-assay potency score (higher = more potent) of -0.267.
TAACTGAGTACTCCATTTCAAG gave a sensor-assay potency score (higher = more potent) of -1.58.
TTGTTCTGTTCAACAAGTGGGC showed a sensor-assay potency score (higher = more potent) of -0.188.

These sequences were tested against POU2F2 in the same assay as above. Conditions: shRNA.
TTGGTGTCGGTAGCAGGCCTGG showed a sensor-assay potency score (higher = more potent) of -1.3.
In the case of TTGAGTTTGCACATGTTCTTGA, the sensor-assay potency score (higher = more potent) is reported as 1.05.
ATTTCTTTCGGTGTCTGTGTGC showed a sensor-assay potency score (higher = more potent) of -0.0405.
Work on TTTGTCTCGATGCTGGTCCTCT yielded a sensor-assay potency score (higher = more potent) of -0.192.
For TTCGCTAGAAAACTCTTCTCTA, the sensor-assay potency score (higher = more potent) was 0.465.
In the case of TAGATTTGGTGTCGGTAGCAGG, the sensor-assay potency score (higher = more potent) is reported as -0.991.
TTCGGTGTCTGTGTGCTCTGAT showed a sensor-assay potency score (higher = more potent) of 0.743.
In the case of TTTCGGTGTCTGTGTGCTCTGA, the sensor-assay potency score (higher = more potent) is reported as -0.406.
For TTAGACATTCTTATTTCTGGAG, the sensor-assay potency score (higher = more potent) was -0.093.
TCTTCTTGCGTCTCCGGCCGGG showed a sensor-assay potency score (higher = more potent) of -0.79.
TTGATCTTTGTACTGGGGCCAG was tested, and the sensor-assay potency score (higher = more potent) was -0.786.
TTAGTGTCTGGTCCATTTCTTT showed a sensor-assay potency score (higher = more potent) of -1.05.

These sequences were tested against PPARD in the same assay as above. Conditions: shRNA.
Sequence TAAGAAAGGAGGACAGACGTGG has a sensor-assay potency score (higher = more potent) of 0.523.
TAGCGTTGTGTGACATGCCCAG was tested, and the sensor-assay potency score (higher = more potent) was 0.138.
TTGATCCGCTGCATCATCTGGG was tested, and the sensor-assay potency score (higher = more potent) was -0.175.
TTCGGTCTTCTTGATCCGCTGC gave a sensor-assay potency score (higher = more potent) of 0.435.
TTCTTCTTCTGAATCTTGCAGC showed a sensor-assay potency score (higher = more potent) of 0.0519.
Sequence TCGTACTCCAGCTTCATGCGGA has a sensor-assay potency score (higher = more potent) of -0.0495.
TTGGAGATTGTTCAGACACTGA was tested, and the sensor-assay potency score (higher = more potent) was -0.713.
In the case of TTGAACTTGACAGCAAATTCAA, the sensor-assay potency score (higher = more potent) is reported as -0.881.
Sequence TTAAAGTTTCGTCAGTCTGTGT has a sensor-assay potency score (higher = more potent) of -0.63.
Work on TTGACAGCAAATTCAAACTTAG yielded a sensor-assay potency score (higher = more potent) of -0.865.
Work on TTCTTCTGAATCTTGCAGCTGC yielded a sensor-assay potency score (higher = more potent) of 0.468.
For TTGCCGGTGAGGATGCTGCGGG, the sensor-assay potency score (higher = more potent) was -0.839.

The sequences below were run against PPARGC1A in the same assay as above. Conditions: shRNA.
For TTTATCACTTTCATCTTCGCTG, the sensor-assay potency score (higher = more potent) was 0.495.
Work on TTGACAAATACTCTTCGCTTTA yielded a sensor-assay potency score (higher = more potent) of -1.03.
With TAGTTGTCTAGAGTCTTGGAGC the sensor-assay potency score (higher = more potent) was -1.01.
For TTGTCTAGAGTCTTGGAGCTCC, the sensor-assay potency score (higher = more potent) was 0.145.
